Bioassay records as filed in PubChem.
In the library only some 11% were active in any assay of this set; here they are far more common.
HTT ATP protect = Huntington cell model cytoprotection by ATP luminescence. Potency, µM (doses to about 56.4 µM), for inactives: cytoprotection (ATP increase), usual class: activators. actives 0.14% (n = 230,000). PC12 HTT-Q103 induced, cytoprotection, ATP luminescence, 40 h; further: potency means the concentration at half of the fitted maximal effect; % of control where 0% means no effect; nearly all actives have a fitted effect of over 45% in size
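Compounds added alongside 100 nM tebufenozide, which induces toxic Q103 huntingtin exon 1-GFP in stable PC12 cells; surviving cells quantified by luminescent ATP measurement. Medium: phenol red-free DMEM, 5% equine and 5% calf serum.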
HPGD inh = inhibitors of human 15-hydroxyprostaglandin dehydrogenase (HPGD); actives 4.3% (n = 150,000); Potency, µM, without a hit: at the top dose activity change, negative = inhibition, actives largely listed as inhibitors; P15428; purified HPGD, NADH fluorescence kinetic, PGE2 substrate; active means well fitted inhibition curve with a large enough effect, not every such curve was filed as active; inconclusive means small, poorly fitted or top-dose-only effect, or another doubt; inactive means no such curve, though single readings can be large or run the other way; further: potency means the concentration at half of the fitted maximal effect; on the % scale 0 is the no-effect control and ±100 the full control effect
Target sequence (P15428 whole entry, looked up): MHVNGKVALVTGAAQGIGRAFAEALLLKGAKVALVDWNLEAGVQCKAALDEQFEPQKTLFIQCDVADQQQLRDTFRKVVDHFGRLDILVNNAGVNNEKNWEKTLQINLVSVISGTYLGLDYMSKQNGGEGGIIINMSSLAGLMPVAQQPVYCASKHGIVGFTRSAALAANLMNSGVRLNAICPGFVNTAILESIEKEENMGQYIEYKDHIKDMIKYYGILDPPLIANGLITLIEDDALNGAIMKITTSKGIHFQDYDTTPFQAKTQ
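NADH formation kinetics: reaction with 30 uM PGE2 and 1 mM NAD+ (final), 20 nM enzyme, Tris-HCl pH 8 with Tween 20, after 15 min compound preincubation at room temperature. Fluorescence change, last versus first of five reads.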
ALDH1A1 block = blocks purified human ALDH1A1 activity; P00352; Purified ALDH1A1, NADH fluorescence, propionaldehyde substrate; Potency, µM (series often up to 75.3 µM), for the others: top-dose activity, negative = inhibition, actives largely listed as inhibitors; actives 7.3% (n = 220,000); AID 1030; active means well fitted inhibition curve with a large enough effect, not every such curve was filed as active; inconclusive means small, poorly fitted or top-dose-only effect, or another doubt; inactive means no such curve, though single readings can be large or run the other way;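 further: potency means the concentration at half of the fitted maximal effect; plate controls were no enzyme wells and a reference inhibitor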
Target sequence (P00352 whole entry, looked up): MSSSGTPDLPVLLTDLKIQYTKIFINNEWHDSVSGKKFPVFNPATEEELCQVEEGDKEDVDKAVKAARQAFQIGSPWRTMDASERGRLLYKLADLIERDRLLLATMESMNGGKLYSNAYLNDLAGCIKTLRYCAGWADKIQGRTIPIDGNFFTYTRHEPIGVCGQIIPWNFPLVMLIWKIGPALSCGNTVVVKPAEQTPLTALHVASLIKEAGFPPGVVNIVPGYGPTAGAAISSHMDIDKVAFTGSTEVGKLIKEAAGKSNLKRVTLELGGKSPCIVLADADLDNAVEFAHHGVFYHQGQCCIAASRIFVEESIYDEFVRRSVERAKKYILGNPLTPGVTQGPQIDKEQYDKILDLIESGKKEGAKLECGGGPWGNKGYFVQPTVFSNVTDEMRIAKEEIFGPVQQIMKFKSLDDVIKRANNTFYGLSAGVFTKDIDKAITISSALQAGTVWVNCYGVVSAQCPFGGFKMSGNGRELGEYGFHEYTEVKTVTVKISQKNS
PNC assembly inh = perinucleolar compartment assembly inhibition; PC3M PTB-GFP, PNC prevalence imaging, 16 h; stronger effect = lower value; activity change (PNC), negative = inhibition, % at 10 µM; actives 3.1% (n = 140,000); AID 2417;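 active means readout at or below -70, meaning at least 70% loss of cells showing the perinucleolar compartment, a nuclear body marking cancer cells; inconclusive means readout between -30 and a set limit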;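 further: plate controls were DMSO wells for no effect and camptothecin positive control wells for full effect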
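Read-out is percentage of cells bearing a perinucleolar compartment, from automated 20x imaging of fixed, Hoechst-stained PC3M PTB-GFP cells. Cells were seeded 4 h, then exposed 16 h to compound (23 nl of library stock) in duplicate plates.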
CBFb RUNX1 block = inhibitors of human CBF-beta and RUNX1 interaction. AlphaScreen CBFb-His/RUNX1-biotin binding, biochemical. Potency, µM (titrated, usually from 59.8 µM), for the others: at the highest dose activity, negative = inhibition, most hits filed as inhibitors. 230,000 tested, under 10 active. AID 1477; further: % of control where 0% means no effect
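Inhibition was taken as any reduction in AlphaScreen signal from the CBF-beta–RUNX1 pair (His and biotin tags, 30 nM each), measured after compound (15 min) and bead (90 min) incubations at room temperature.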
HttQ103 aggreg = mutant huntingtin aggregation inhibition; PC12 HttQ103-GFP aggregates, Acumen cytometry, 40 h; Potency, µM (titrated, usually from 46.1 µM), inactives show at the highest dose activity change, negative = inhibition, usual class: inhibitors; actives 1.1% (n = 220,000); further: potency means the concentration at half of the fitted maximal effect; on the % scale 0 is the no-effect control and ±100 the full control effect; nearly all actives have a fitted effect of over 60% in size
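Using laser scanning cytometry, GFP-positive aggregates were counted after lysis of PC12 cells induced with 100 nM tebufenozide to express HTT exon 1 Q103–GFP. Compounds were tested in titration.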
Numbers without * were called inactive; ? = inconclusive; . = no result shown; [ ] = remark or other dose. Unless noted, the call rests on the fitted dose curve; in most records, active means well fitted curve in the direction sought with a large enough effect; inconclusive means small, poorly fitted or top-dose-only effect, or another doubt; inactive means no such curve, though single readings can be large; an effect the other way counts as inactive or inconclusive.

SMILES | HTT ATP protect | HPGD inh | ALDH1A1 block | PNC assembly inh | CBFb RUNX1 block | HttQ103 aggreg
COc1cccc(N2CCN(C(=O)CN(C)S(=O)(=O)c3ccc4c(c3)c(=O)n(C)c(=O)n4C)CC2)c1 | -12% | . | -7% | . | 5% | -20%
O=C(c1cc(C(F)(F)F)cc(C(F)(F)F)c1)N1CCC[C@@]2(CCN(c3ccccc3)C2)C1 | 9% | -10% | -6% | . | . | .
COc1ccc(C(=O)CSC#N)cc1OC | ? | . | 1.3µM* | . | 5% | 10%
COc1ccc(O[C@H]2C=C[C@@H](c3ccccc3)O[C@H]2CO/N=C\C[C@@H]2C=C[C@H](OC(C)=O)[C@H](COC(C)=O)O2)cc1 | -11%[10 µM] | . | ? | . | 7%[13.1 µM] | .
COc1cccc(C(=O)NC(=S)Nc2ccc(N3CCCC3)cc2)c1 | -12% | -22% | 9.5µM* | -20 | . | 10%
O=[N+]([O-])c1ccc(C(=S)N2CCCC2)cc1 | -5%[10 µM] | . | ? | . | -1% | -2%
COc1cccc(COc2cc3ccccc3nc2C)c1 | -29% | -16% | -5% | -5 | 25% | 1.8µM*
Cc1cc(OCC(=O)N(C)C)c2c(-c3ccccc3)cc(=O)oc2c1 | -11% | -18% | ? | -7 | 10% | 13%
CCOc1ccc2nc(NC(=O)CSc3nnnn3C3CCCCC3)sc2c1 | -24% | -28% | 8.9µM* | 29 | 9% | 4%
O=C(NCc1ccco1)c1cnn2c1NC(c1ccc(Br)cc1)CC2C(F)(F)F (centres undefined) | 18%[10 µM] | -26% | 2% | -6 | -8% | -7%
O=C(Nc1ccccc1)C1=C(O)CC(c2ccc(Cl)cc2)N2CCN=C12 (centres undefined) | -17%[0.074 µM] | -3% | 14µM* | ? | -1% | 12%
CSc1nc(C)cc(-n2cc(F)c(=O)[nH]c2=O)n1 | 2% | 14µM* | 1% | 31 | 8% | -30%
Cc1ccc2oc(-c3ccccc3)c(O)c(=O)c2c1 | 24%[1.9 µM] | -4% | -1% | . | -3%[21.7 µM] | .
CCOc1ccc(Cc2nc(N)nc(N)n2)cc1 | -29%[10 µM] | -11% | 11% | -100* | 4% | -8%
C=C1C[C@@]23C[C@]1(O)CC[C@@H]2[C@]12C=C[C@@H](O)[C@](C)(C(=O)O1)[C@H]2[C@H]3C(=O)O | 1%[40.3 µM] | -9% | -3%[20.9 µM] | . | -14%[21.7 µM] | .
CC(C(=O)Nc1ccccc1-c1ccccc1)N1CCN(Cc2ccccc2)CC1 (centres undefined) | -51% | . | 14µM* | . | 2% | 17%
O=C(Cc1ccc(F)cc1)OCC(=O)c1cc2ccccc2o1 | 0%[10 µM] | ? | ? | 20 | 15% | -4%
C/C(N)=C(/C#N)C(=O)CSc1nc2ccccc2c(=O)n1-c1ccccc1C | 3%[10 µM] | -21% | 28µM* | -22 | 7% | -15%
COc1ccccc1NC(=O)C1=C(C)Nc2nnnn2C1c1cccc(C)c1 (centres undefined) | -7% | ? | 14µM* | -18 | 2% | 25%
Cc1c(CCOC(=O)c2cc([N+](=O)[O-])cc([N+](=O)[O-])c2)sc[n+]1CC(=O)c1ccc(Br)cc1 | -24% | . | 2.5µM* | . | ? | 24%
Cc1cc(C(=O)NCc2ccco2)cs1 | 10% | 16µM* | ? | ? | -5% | -12%
CCCS(=O)(=O)O | -7%[10 µM] | 0% | 12%[13.5 µM] | . | . | .
CCN(C(=O)CSc1nc2nc(C)cc(C)n2n1)c1cccc(C)c1 | -24% | 25µM* | ? | 13 | 3% | 18%
C[C@@H](O)CCC[C@H](O)/C=C/[C@H]1[C@H](O)CC(=O)[C@@H]1C/C=C\CCCC(=O)O | 11% | 0% | 9% | . | 14% | .
CCOC(=O)Nc1ccc(NS(=O)(=O)c2ccc(C)cc2)cc1 | 12%[10 µM] | -12% | ? | 24 | 8% | -3%
SMILES | HTT ATP protect | HPGD inh | ALDH1A1 block | PNC assembly inh | CBFb RUNX1 block | HttQ103 aggreg
O=C1NC(=S)SC1=C1CCCC1 | 2% | 35µM* | ? | 14 | ? | -7%[9.22 µM]
COCCn1c(=O)c(-c2cc(F)cc(F)c2)nc2cnc(Nc3cccc(OC)c3)nc21 | -6% | -8% | 5% | . | . | .
Clc1ccc(Nc2ccc(NCc3ccccc3)nn2)cc1 | 38%[0.074 µM] | 5.6µM* | -10% | 3 | -13% | -12%
COc1ccc(NC(=O)c2ccccc2NS(C)(=O)=O)cc1OC | -5%[10 µM] | -16% | 19% | ? | 7% | -10%
Fc1ccc(CN2CCCCCCC2)cc1F | -8% | -6% | 18µM* | ? | -11% | ?
O=C(NC1CCCCC1)C(c1ccc2ncccc2c1)N(Cc1ccc2c(c1)OCO2)C(=O)c1cccs1 (centres undefined) | -43% | -14% | 5µM* | 3 | -2% | 17%
CCCOC(=S)NC(=O)c1sc2ccccc2c1Cl | -8% | 20µM* | 5.6µM* | ? | 5% | 9%
O=C(Nc1ccc(F)cc1)C(c1ccccc1)N1CCN(S(=O)(=O)c2c(F)cccc2F)CC1 (centres undefined) | 35%[10 µM] | -8% | 7.9µM* | 0 | 7% | -2%
O=C(c1ccc(Cl)cc1)c1ccc(OCC(=O)N2CCOCC2)cc1 | -16%[10 µM] | 28µM* | ? | 35 | 8% | ?
O=C(Nc1cc(C(=O)N2CCCC2)ccc1N1CCCC1)c1ccccc1 | 4%[0.074 µM] | 25µM* | ? | -111* | 2% | -1%
O=C(c1ccc([N+](=O)[O-])cc1)N1CCCC1 | 8%[10 µM] | . | . | . | -2% | 7%[9.22 µM]
O=C(O)[C@H]1CCCN1 | 3% | . | 9% | . | -3% | .
CCOc1ccc(N(C)S(=O)(=O)c2ccc3[nH]cc(C(=O)NCC4CCCO4)c(=O)c3c2)cc1 (centres undefined) | -4% | 14µM* | -19% | ? | 6% | ?
Cc1ccccc1S(=O)(=O)Cc1ccc(C(=O)N2CCN(c3cccc(C)c3C)CC2)o1 | -40%[10 µM] | -8% | -16% | 8 | -6% | 13µM*
COc1nc(N)nc2c1ncn2[C@@H]1C[C@H](O)[C@@H](CO)O1 | 3%[10 µM] | -3% | 8%[13.5 µM] | . | . | .
C/C(=N\NC(=O)CSc1nc2ccccc2s1)c1ccco1 | 0%[10 µM] | -26% | 2.8µM* | ? | -19% | -2%
CCCCn1cnc2c(SC)ncnc21 | -1%[10 µM] | -10% | -4%[13.5 µM] | . | . | .
Cc1ccc(C)c(OC(=O)c2cncc(Br)c2)c1 | . | -5% | -6% | -7 | 6% | 15%
